Unmarked numbers belong to inactive results. The rule behind the calls is not given here.
System: Aerobactin synthetase IucA (Klebsiella pneumoniae hvKP1)
Assay: IucA enzyme inhibition, primary screen, biochemical, Spectrum library (AID 1346200);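 note: 100% = wells without compound and 0% = wells lacking enzyme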
Details: malachite green pyrophosphate, A620, at 8 µM, stronger effect = lower value

SMILES | activity remaining [%]
COc1cc2c(cc1OC)[C@@H]1C(=O)c3ccc4c(c3O[C@@H]1CO2)C=CC(C)(C)O4 | 118
CC1(C)S[C@@H]2[C@H](NC(=O)COc3ccccc3)C(=O)N2[C@H]1C(=O)O | 96.2
CC(=O)O[C@H]1CC[C@]2(C)C3CC(=O)[C@]4(C)C(C(C)=O)=CCC4C3CC[C@H]2C1 (some centres undefined) | 101
CN1C2CC3C[C@H]1C(O3)C2O (some centres undefined) | 108
